# PubChem BioAssay (EPA / NIEHS)
# Records with an inconclusive call do not appear. The source made the active and inactive calls. Rule for the calls: active = hit-call score of the fitted dose curve at least 0.9, where 1 is the maximum; inconclusive = response in the unintended direction; inactive = score below 0.9.
# Molecular target: Cellular tumor antigen p53 (Homo sapiens) (UniProt P04637)
# Assay: TOX21_p53_BLA_p3_ratio: Tox21 HCT-116 p53 Agonism Beta-lactamase Assay, Ratio, Phase 3 (AID 2283596)
# How it was run: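 Cells were seeded at 4000/well, rested 5 h at 37C, then dosed with DMSO compound solutions (217-fold dilution) for 16 h. CCF4-AM substrate was loaded for 2 h at room temperature, and the 460/530 nm emission ratio was fitted for gain of signal versus DMSO.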
# Chain of Cellular tumor antigen p53 (Homo sapiens) (P04637 whole entry, looked up): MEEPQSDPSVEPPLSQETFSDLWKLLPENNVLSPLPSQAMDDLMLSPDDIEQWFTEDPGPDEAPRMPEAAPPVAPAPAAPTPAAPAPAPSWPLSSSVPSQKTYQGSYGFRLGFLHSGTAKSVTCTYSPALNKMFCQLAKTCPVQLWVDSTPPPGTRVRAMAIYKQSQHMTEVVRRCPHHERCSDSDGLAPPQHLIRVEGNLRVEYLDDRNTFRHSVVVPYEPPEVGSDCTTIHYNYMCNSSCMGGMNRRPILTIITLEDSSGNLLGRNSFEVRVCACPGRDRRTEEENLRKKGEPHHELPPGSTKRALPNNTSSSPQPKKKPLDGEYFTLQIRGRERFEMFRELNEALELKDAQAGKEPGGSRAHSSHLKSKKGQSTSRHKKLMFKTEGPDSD
SMILES,outcome,AC50
CCN(CC)c1c([N+](=O)[O-])cc(C(F)(F)F)c(N)c1[N+](=O)[O-],inactive,
COP(=O)(OC)Oc1ccc([N+](=O)[O-])cc1,inactive,
COC(=O)C(C)N(C(=O)Cc1ccccc1)c1c(C)cccc1C (stereo unspecified),inactive,
CC(C)OC(=O)C(O)(c1ccc(Cl)cc1)c1ccc(Cl)cc1,inactive,
CC(=O)[O][Pb]([c]1ccccc1)([c]1ccccc1)[c]1ccccc1,,38.7 µM (active)
N#Cc1sc2c(=O)c3ccccc3c(=O)c=2sc1C#N,,52.2 µM (active)
IC(I)=C(I)I,inactive,
[Hg+2].[I-].[I-],,72.1 µM (active)

# Tested on: not listed separately
# Assay: TOX21_p53_BLA_p4_viability: Viability Assessment in the Tox21 HCT-116 p53 Agonism Beta-lactamase Assay, Phase 4 (AID 2283597);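 note: hits lower the luminescence signal meaning cytotoxicity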
# How it was run: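 Readout: ATP luminescence (CellTiter-Glo), measured 30 min after reagent addition at RT. The reagent followed a 2 h CCF4-AM incubation, and the cells had been exposed to compound for 16 h at 37C.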
SMILES,outcome,AC50
CSc1ccc(C(=O)C(C)(C)N2CCOCC2)cc1,inactive,
CCN(CC)c1c([N+](=O)[O-])cc(C(F)(F)F)c(N)c1[N+](=O)[O-],inactive,
CC(C)OC(=O)C(O)(c1ccc(Cl)cc1)c1ccc(Cl)cc1,,67.4 µM (active)
CC(=O)[O][Pb]([c]1ccccc1)([c]1ccccc1)[c]1ccccc1,,0.655 µM (active)
OC(c1ccc(F)cc1)(c1cncnc1)c1ccccc1Cl (stereo unspecified),inactive,
N#Cc1sc2c(=O)c3ccccc3c(=O)c=2sc1C#N,,8.76 µM (active)
IC(I)=C(I)I,,12.8 µM (active)
[Hg+2].[I-].[I-],,18.4 µM (active)

# Molecular target: Cellular tumor antigen p53 (Homo sapiens) (UniProt P04637)
# Assay: TOX21_p53_BLA_p5_ratio: Tox21 HCT-116 p53 Agonism Beta-lactamase Assay, Ratio, Phase 5 (AID 2283599)
# How it was run: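 Beta-lactamase reporter ratio (blue 460 nm over green 530 nm, 405 nm excitation) after 2 h CCF4-AM loading, in HCT-116 cells exposed 16 h at 37 C to compounds pinned at 217-fold dilution. Increases relative to DMSO baseline scored.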
SMILES,outcome,AC50
CSc1ccc(C(=O)C(C)(C)N2CCOCC2)cc1,inactive,
COP(=O)(OC)Oc1ccc([N+](=O)[O-])cc1,inactive,
CC(C)OC(=O)C(O)(c1ccc(Cl)cc1)c1ccc(Cl)cc1,,66.6 µM (active)
CC(=O)[O][Pb]([c]1ccccc1)([c]1ccccc1)[c]1ccccc1,,32.7 µM (active)
N#Cc1sc2c(=O)c3ccccc3c(=O)c=2sc1C#N,,0.347 µM (active)
IC(I)=C(I)I,,13.7 µM (active)
[Hg+2].[I-].[I-],,73.7 µM (active)

# Tested on: not listed separately
# Assay: TOX21_p53_BLA_p5_viability: Viability Assessment in the Tox21 HCT-116 p53 Agonism Beta-lactamase Assay, Phase 5 (AID 2283600)
# How it was run: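 Workflow: seed 4000 cells per well, wait 5 h, add compounds (DMSO, 217-fold dilution), incubate 16 h, load CCF4-AM 2 h, add CellTiter-Glo, read luminescence after 30 min.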
SMILES,outcome,AC50
CSc1ccc(C(=O)C(C)(C)N2CCOCC2)cc1,inactive,
CCN(CC)c1c([N+](=O)[O-])cc(C(F)(F)F)c(N)c1[N+](=O)[O-],inactive,
COP(=O)(OC)Oc1ccc([N+](=O)[O-])cc1,inactive,
CC(C)OC(=O)C(O)(c1ccc(Cl)cc1)c1ccc(Cl)cc1,inactive,
CC(=O)[O][Pb]([c]1ccccc1)([c]1ccccc1)[c]1ccccc1,,1.32 µM (active)
N#Cc1sc2c(=O)c3ccccc3c(=O)c=2sc1C#N,,7.3 µM (active)
IC(I)=C(I)I,inactive,
[Hg+2].[I-].[I-],,57.5 µM (active)
